Bioassay records as filed in PubChem BioAssay.
Compounds with a hit are over-represented: about 10% of the library has one in this group of screens.
JMJD2A Tudor = blocks the human JMJD2A Tudor domain. Potency, µM (highest dose often 114 µM), without a hit: top-dose activity change, negative = inhibition, actives largely listed as inhibitors. 390,000 tested, 4.4% active. O75164. AlphaScreen JMJD2A-Tudor / H3K4me3 peptide binding. AID 504339; further: potency means the concentration at half of the fitted maximal effect; on the % scale 0 is the no-effect control and ±100 the full control effect; nearly all actives have a fitted effect of over 50% in size
BAZ2B block = blocks human BAZ2B; Q9UIF8; AlphaScreen BAZ2B-H3K14Ac peptide displacement; Potency, µM (highest dose often 114 µM), for inactives: top-dose activity change, negative = inhibition, hits mostly inhibitors; 360,000 tested, 4.4% active; AID 504333; further: potency means the concentration at half of the fitted maximal effect; on the % scale 0 is the no-effect control and ±100 the full control effect; nearly all actives have a fitted effect of over 60% in size
Target sequence (Q9UIF8 whole entry, looked up): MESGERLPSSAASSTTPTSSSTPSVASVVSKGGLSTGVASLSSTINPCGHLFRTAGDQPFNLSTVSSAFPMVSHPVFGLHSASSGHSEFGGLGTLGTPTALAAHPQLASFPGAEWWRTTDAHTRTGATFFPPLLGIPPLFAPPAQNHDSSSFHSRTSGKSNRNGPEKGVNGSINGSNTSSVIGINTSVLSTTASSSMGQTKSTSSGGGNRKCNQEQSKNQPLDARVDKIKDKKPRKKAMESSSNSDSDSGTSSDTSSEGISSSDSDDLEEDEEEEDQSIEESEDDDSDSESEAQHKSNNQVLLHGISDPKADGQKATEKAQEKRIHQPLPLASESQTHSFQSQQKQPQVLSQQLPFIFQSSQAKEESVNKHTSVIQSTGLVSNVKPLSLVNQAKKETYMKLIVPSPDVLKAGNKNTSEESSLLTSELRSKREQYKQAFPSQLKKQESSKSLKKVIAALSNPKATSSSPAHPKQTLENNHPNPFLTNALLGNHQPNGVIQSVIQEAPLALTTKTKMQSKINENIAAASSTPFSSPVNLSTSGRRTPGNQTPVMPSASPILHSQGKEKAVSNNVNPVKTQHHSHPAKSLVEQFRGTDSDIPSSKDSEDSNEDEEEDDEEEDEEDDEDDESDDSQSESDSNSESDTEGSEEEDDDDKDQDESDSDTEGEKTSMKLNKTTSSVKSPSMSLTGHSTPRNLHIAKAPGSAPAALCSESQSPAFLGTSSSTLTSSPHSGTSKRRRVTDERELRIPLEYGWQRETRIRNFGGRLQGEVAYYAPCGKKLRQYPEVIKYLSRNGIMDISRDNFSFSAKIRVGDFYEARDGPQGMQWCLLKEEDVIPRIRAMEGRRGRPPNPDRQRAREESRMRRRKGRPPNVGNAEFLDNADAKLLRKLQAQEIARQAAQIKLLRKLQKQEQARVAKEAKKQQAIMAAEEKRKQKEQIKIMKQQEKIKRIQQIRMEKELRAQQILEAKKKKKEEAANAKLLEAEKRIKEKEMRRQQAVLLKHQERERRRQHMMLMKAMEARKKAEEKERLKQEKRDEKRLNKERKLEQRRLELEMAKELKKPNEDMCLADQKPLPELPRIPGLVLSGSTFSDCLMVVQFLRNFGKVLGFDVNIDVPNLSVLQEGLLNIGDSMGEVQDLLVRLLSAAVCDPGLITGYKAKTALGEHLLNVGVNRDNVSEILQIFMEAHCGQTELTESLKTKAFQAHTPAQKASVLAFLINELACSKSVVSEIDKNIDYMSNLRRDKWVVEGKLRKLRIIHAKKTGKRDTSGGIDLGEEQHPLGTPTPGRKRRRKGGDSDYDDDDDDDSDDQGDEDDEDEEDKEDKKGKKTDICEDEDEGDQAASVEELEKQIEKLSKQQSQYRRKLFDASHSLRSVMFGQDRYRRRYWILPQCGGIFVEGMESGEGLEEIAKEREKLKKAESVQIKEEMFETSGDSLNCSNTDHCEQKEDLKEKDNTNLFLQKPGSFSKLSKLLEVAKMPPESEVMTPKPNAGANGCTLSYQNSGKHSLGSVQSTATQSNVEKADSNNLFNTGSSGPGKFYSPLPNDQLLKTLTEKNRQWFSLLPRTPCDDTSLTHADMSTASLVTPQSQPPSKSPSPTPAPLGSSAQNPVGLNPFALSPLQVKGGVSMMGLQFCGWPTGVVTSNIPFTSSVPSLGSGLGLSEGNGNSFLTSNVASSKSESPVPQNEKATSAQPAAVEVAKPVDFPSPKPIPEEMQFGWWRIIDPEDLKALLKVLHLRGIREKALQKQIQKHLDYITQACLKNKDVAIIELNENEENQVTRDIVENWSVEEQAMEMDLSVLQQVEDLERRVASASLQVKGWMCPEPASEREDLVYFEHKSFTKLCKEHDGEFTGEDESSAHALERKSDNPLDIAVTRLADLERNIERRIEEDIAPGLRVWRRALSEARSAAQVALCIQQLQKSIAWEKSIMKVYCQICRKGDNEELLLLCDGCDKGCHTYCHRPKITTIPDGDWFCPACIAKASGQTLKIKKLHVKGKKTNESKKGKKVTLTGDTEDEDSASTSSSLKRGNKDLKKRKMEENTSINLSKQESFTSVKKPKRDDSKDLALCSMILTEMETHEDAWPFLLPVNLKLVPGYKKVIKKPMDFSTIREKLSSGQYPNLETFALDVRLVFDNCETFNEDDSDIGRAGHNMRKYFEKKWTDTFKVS
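BAZ2B (50 nM) with biotin-H3(5-23)K14Ac peptide (50 nM) in PBS pH 7.4, 0.01% Tween-20, preformed 30 min, then compound 30 min at room temperature; top concentration 110uM. AlphaScreen streptavidin donor/nickel chelate acceptor beads (10 ug/mL final), 20 min dark, signal read.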
CtBP-E1A blk = blocks the CtBP interaction with E1A; activity change, % (no concentration beside the values); AID 651724; AlphaScreen GST-E1A/His-CtBP binding, 1536-well; hits give low values; 340,000 tested, 0.49% active; in the data active means activity change below about -65%; inconclusive means mostly about -30% to -63%; further: on the % scale 0 is the no-effect control and ±100 the full control effect
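Steps: dispense buffer (Tris pH 8.0, NaCl 300 mM, TCEP 1 mM, BSA, Tween 20); add 5X protein mix (GST-E1A, His-CtBP, 125 nM each); pin 23 nL compound; 2 h at 37 °C, dark; add 5X beads (50 ug/mL); 1 h; read.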
Six1-Eya2 inh = blocks human Six1 binding to Eya2; Q15475+O00167; AlphaScreen GST-Six1/His-Eya2 binding, biochemical; hits give low values; activity change, % (no concentration beside the values); 360,000 tested, 0.56% active; AID 651725; in the data active means activity change below about -65%; inconclusive means mostly about -30% to -63%; further: on the % scale 0 is the no-effect control and ±100 the full control effect
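Compounds are tested against tagged Six1 and Eya2 proteins bridged by glutathione donor and nickel acceptor beads; after a one-hour incubation at 37 °C without light, AlphaScreen emission is recorded.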
HP1b chromo inh = HP1-beta chromodomain-methylated histone interaction inhibition. P83916. AlphaScreen HP1-beta / biotin-H3K9me3 peptide binding. Potency, µM (top dose mostly 114 µM), for inactives: at the top dose activity change, negative = inhibition, actives largely listed as inhibitors. 390,000 tested, 0.56% active. AID 540317; further: potency means the concentration at half of the fitted maximal effect; nearly all actives have a fitted effect of over 70% in size
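Compound inhibition of the preformed complex between 50 nM HP1-beta and 50 nM biotinylated H3K9me3 peptide was read by AlphaScreen. Buffer was PBS pH 7.4 with 0.01% Tween-20. Incubations ran 30 min at room temperature, with 10 ug/mL donor/acceptor beads.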
G9a inh = inhibitors of human histone lysine methyltransferase G9a. Q96KQ7. G9a H3K9 monomethylation, AlphaScreen, 2 h. Potency, µM (titrated, usually from 102 µM), for inactives: at the top dose activity, negative = inhibition, usual class: inhibitors. 350,000 tested, 8.8% active. AID 504332; further: potency means the concentration at half of the fitted maximal effect; on the % scale 0 is the no-effect control and ±100 the full control effect; nearly all actives have a fitted effect of over 75% in size
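Methyltransferase reactions run at room temperature for 2 h (20 nM enzyme, 500 nM biotin-H3K9 peptide, 20 uM SAM) after a 15 min compound preincubation; product detected by AlphaScreen beads and anti-H3K9me1 antibody.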
An asterisk follows results filed as active; [ ] = remark or other dose. Unless noted, the call rests on the fitted dose curve; in most records, active means well fitted inhibition curve with a large enough effect; inconclusive means small, poorly fitted or top-dose-only effect; inactive means no such curve, though single readings can be large or run the other way.

How did CCc1cc(C(c2cccc(OC)c2)N2CCOCC2)c(NC(=O)c2ccccc2)s1 (stereo unspecified) do in these assays?
JMJD2A Tudor: -23%; BAZ2B block: -31%; CtBP-E1A blk: 5; Six1-Eya2 inh: -2; HP1b chromo inh: 29%; G9a inh: 5%

How did Cc1c(N2CCCC2)cc2c(c1NC(=O)c1ccccc1Cl)C(C)(C)CC2(C)C do in these assays?
JMJD2A Tudor: -34%; BAZ2B block: -37%; Six1-Eya2 inh: -16; HP1b chromo inh: 6%; G9a inh: 28µM*

What do the screens show for `Cc1ccc(CN2CCSc3ccc(C(=O)N4CCN(c5ccccc5)CC4)cc32)cc1`?
JMJD2A Tudor: inconclusive; BAZ2B block: -16%; HP1b chromo inh: 0%; G9a inh: 18µM*

What do the screens show for `CCCn1nnnc1NCc1cc(Br)ccc1OC`?
JMJD2A Tudor: 0%; BAZ2B block: -37%; CtBP-E1A blk: 3; Six1-Eya2 inh: -1; HP1b chromo inh: 35%; G9a inh: 1%

How did CCC(=O)Nc1ccc2c(c1)nc1n2CCN(CCOC)C1 do in these assays?
JMJD2A Tudor: 1%; BAZ2B block: -14%; Six1-Eya2 inh: -2; HP1b chromo inh: 63%; G9a inh: 32µM*

Results for Cc1ccc(/C=C2/C(=O)ON=C2c2ccccc2)o1 ?
JMJD2A Tudor: 79µM*; BAZ2B block: 28µM*; Six1-Eya2 inh: -15; HP1b chromo inh: inconclusive; G9a inh: 13µM*

How did COc1cccc(NC(=O)CSc2nc(O)c(C)c(=O)n2-c2ccc(C)cc2)c1 do in these assays?
JMJD2A Tudor: 79µM*; BAZ2B block: -20%; CtBP-E1A blk: 17; Six1-Eya2 inh: -10; HP1b chromo inh: 0%; G9a inh: -3%

How did CCOc1ccc(S(=O)(=O)NCc2ccc3c(c2)CCN3C(=O)c2ccc(C)cc2)cc1 do in these assays?
JMJD2A Tudor: -26%; BAZ2B block: 1%; HP1b chromo inh: 25%[57 µM]; G9a inh: 9%[59 µM]

What do the screens show for `C=CCNc1oc(Cc2cccc3ccccc23)nc1C#N`?
JMJD2A Tudor: inconclusive; BAZ2B block: 50µM*; CtBP-E1A blk: 6; Six1-Eya2 inh: -4; HP1b chromo inh: 35%; G9a inh: 50µM*

What do the screens show for `CC(C)n1c(=O)[nH][nH]c1=S`?
JMJD2A Tudor: 8.9µM*; BAZ2B block: 50µM*; CtBP-E1A blk: 2; Six1-Eya2 inh: 0; HP1b chromo inh: 13µM*; G9a inh: 0.89µM*

How did COc1ccc2ccc3c(c2c1)N=CC1(O3)N(C)c2ccccc2C1(C)C (stereo unspecified) do in these assays?
JMJD2A Tudor: 45µM*; BAZ2B block: -10%; CtBP-E1A blk: 4; Six1-Eya2 inh: -7; HP1b chromo inh: inconclusive; G9a inh: 5.6µM*

What do the screens show for `O=C(Nc1cc2c(oc1=O)CCCC2=O)c1cccc(Cl)c1`?
JMJD2A Tudor: -7%; BAZ2B block: -23%; CtBP-E1A blk: -5; Six1-Eya2 inh: -1; HP1b chromo inh: 10%; G9a inh: -11%

What do the screens show for `CCN(CC)c1ccc(N=Nc2nn(C)c(C)c2[N+](=O)[O-])cc1`?
JMJD2A Tudor: inconclusive; BAZ2B block: 10µM*; CtBP-E1A blk: inconclusive; Six1-Eya2 inh: -67*; HP1b chromo inh: 14µM*; G9a inh: inconclusive

Results for CC(C)c1cc(Nc2cccc(O)c2)cc(C(C)C)c1O ?
BAZ2B block: 32µM*; G9a inh: inconclusive

Results for COC1OC(c2ccccc2)=C(c2ccc(C(N)=O)cc2)c2ccc(F)cc21 (stereo unspecified) ?
CtBP-E1A blk: -10; Six1-Eya2 inh: -3

Results for CNC(C)C(=O)NC(C(=O)N1CCCC1C(=O)NNc1ccccc1)C(C)C (stereo unspecified) ?
JMJD2A Tudor: inconclusive; BAZ2B block: inconclusive; Six1-Eya2 inh: 0; HP1b chromo inh: 20%; G9a inh: 16%[2.33 µM]

What do the screens show for `CCNc1nnc(CSc2nc3ccccc3s2)s1`?
JMJD2A Tudor: -21%[57.1 µM]; BAZ2B block: -4%; CtBP-E1A blk: 2; Six1-Eya2 inh: 1; HP1b chromo inh: 56%; G9a inh: 4.5µM*

What do the screens show for `COc1ccc(S(=O)(=O)N2CCCCC2)cc1C(=O)N1CCCC1`?
JMJD2A Tudor: -10%; BAZ2B block: -2%; CtBP-E1A blk: 1; Six1-Eya2 inh: 9; HP1b chromo inh: 36%; G9a inh: 21%[0.501 µM]

Results for CCOC(=O)c1c[nH]n(-c2ccc(C)cc2)c1=O ?
JMJD2A Tudor: -15%; BAZ2B block: -46%; CtBP-E1A blk: 0; Six1-Eya2 inh: -4; HP1b chromo inh: 40%; G9a inh: 50µM*

How did c1ccc(-c2ccccc2OCCN2CCCC2)cc1 do in these assays?
JMJD2A Tudor: 22µM*; BAZ2B block: 56µM*; CtBP-E1A blk: -5; Six1-Eya2 inh: -4; HP1b chromo inh: inconclusive; G9a inh: 7.9µM*

What do the screens show for `NS(=O)(=O)c1cccc(NC(=O)c2ccc(S(=O)(=O)N3CCCCCC3)cc2)c1`?
JMJD2A Tudor: -13%; CtBP-E1A blk: 2; Six1-Eya2 inh: -9; HP1b chromo inh: 32%

Results for COc1ccc(S(=O)CC(=O)Nc2ccc(Cl)cc2Cl)cc1 (stereo unspecified) ?
JMJD2A Tudor: -8%; BAZ2B block: 1%; CtBP-E1A blk: 0; Six1-Eya2 inh: 2; HP1b chromo inh: 26%; G9a inh: 12%[59 µM]

Results for Cc1cc(C)c2sc(N(CCCN(C)C)C(=O)c3ccc(S(=O)(=O)N(C)Cc4ccccc4)cc3)nc2c1 ?
JMJD2A Tudor: inconclusive; BAZ2B block: inconclusive; CtBP-E1A blk: -7; Six1-Eya2 inh: inconclusive; HP1b chromo inh: inconclusive; G9a inh: 40µM*

What do the screens show for `CC1(C)CC(=O)C2=C(C1)c1c(ccc3ccccc13)NC2c1cc([N+](=O)[O-])cc([N+](=O)[O-])c1O` (stereo unspecified)?
JMJD2A Tudor: 56µM*; BAZ2B block: 50µM*; CtBP-E1A blk: -7; Six1-Eya2 inh: -6; HP1b chromo inh: inconclusive; G9a inh: inconclusive

What do the screens show for `COc1ccc(OC)c(CCNC(=O)CSc2ccsc2[N+](=O)[O-])c1`?
JMJD2A Tudor: 45µM*; BAZ2B block: inconclusive; CtBP-E1A blk: -2; Six1-Eya2 inh: -12; HP1b chromo inh: -6%; G9a inh: 32µM*

Results for COc1cccc(NC2=C(NCCO)C(=O)c3ccccc3C2=O)c1 ?
JMJD2A Tudor: 50µM*; BAZ2B block: 35µM*; CtBP-E1A blk: inconclusive; Six1-Eya2 inh: inconclusive; HP1b chromo inh: inconclusive; G9a inh: -2%[0.501 µM]
